# Measured values reported in PubChem BioAssay AID504332 (National Center for Advancing Translational Sciences (NCATS), 2011).
# Among all 350,000 compounds or so, about 31,000 (8.9%) were called active. Where a call stands in place of a potency, no number is given. Roughly 15% stayed inconclusive and do not appear here. The sample holds actives, similar compounds and a random draw of the others, so the mix is not that of the screen. Unmarked numbers belong to inactive results. Calls come from the whole dose curve; as a rule, active = well fitted inhibition curve with a large enough effect; inconclusive = small, poorly fitted or top-dose-only effect; inactive = no such curve, though single readings can be large or run the other way.
# Molecular target: Histone-lysine N-methyltransferase EHMT2 (Homo sapiens) (UniProt Q96KQ7)
# Assay: qHTS Assay for Inhibitors of Histone Lysine Methyltransferase G9a; note: nearly all actives have a fitted effect of over 75% in size
# Settings: G9a H3K9 monomethylation, AlphaScreen, 2 h; series mostly up to 59 µM
# Excerpt: Methylated lysines, on the N-terminal tails of histone proteins serve as epigenetic markers to recruit factors that can then modify local chromatin structure to lead to functional consequences. G9a and other members of the SUV39 family of the SET domain-containing superfamily of histone lysine methyltransferases (HMT) have been identified to specifically methylate Lys9 of histone H3 (H3K9). G9a catalyzes the mono- and di-methylation of H3K9 in mammalian euchromatic regions, where the resulting H3K9me2 is indicative of transcriptional repression. […] The inhibition of G9a will result in transcriptional activation and work synergistically with DNA methyltransferase and histone deacetylase inhibitors, to kill cancer cells. This qHTS assay for identification of G9a inhibitors is a chemiluminescence based AlphaScreen (PerkinElmer). Methylation of biotinylated-histone peptide is measured through specific antibody-based detection, in conjunction with streptavidin-coated donor and anti-IgG antibody-coated acceptor beads. The method is particularly well suited for detection of inhibitors acting by the desired histone peptide competitive mechanism and is applicable to testing other HMTs. Although AlphaScreen has significant advantages with its utility in a variety of epigenetic target assays, the primary screening data provided in this deposition should be used with caution due to the prevalence of screening artifacts. An AlphaScreen counterscreen is highly recommended to be run against any putative actives to eliminate non specific artifacts. Alternatively, one can use other AlphaScreen assays in PubChem to filter out promiscuous hits. Quinn et al. A chemiluminescence-based method for identification of histone lysine methyltransferase inhibitors. Mol Biosyst 6(5): 782-8. 2010. PMID: 20567762 [2] Baell,Holloway. New substructure filters for removal of pan assay interference compounds (PAINS) from screening libraries and for their exclusion in bioassays. J Med Chem. 53(7):2719-40. 2010. PMID: 20131845 NIH Molecular Libraries Probe Production Network [MLPCN] NIH Chemical Genomics Center [NCGC] Structural Genomics Consortium (SGC) NIH Grant: 5U54 MH084681-02
# To each well of a 1,536w plate, 2ul of HMT enzyme (final 20nM) were added, using a nanoliter dispenser. The G9a- and GLP-inhibitor BIX-01294 (CID: 25150857) are used as an intraplate control, with a 16-point titration in duplicate. A Kalypsys pin-tool transferred 23nl of library compound solution in DMSO to each well. Following a 15 min incubation of enzyme with compounds at room temperature, 1ul mixture of b-H3K9 peptide substrate (final 500nM) and SAM cofactor (final 20uM) were added. Reactions were allowed to proceed at room temperature for 2 hours. Methylated b-H3K9 peptide product was detected with 0.5 ug/mL rabbit polyclonal anti-monomethyl histone H3K9 antibody (Abcam Inc., Cambridge, MA) and 20 ug/mL each streptavidin-coated donor and anti-rabbit IgG acceptor AlphaScreen beads. Antibody and beads were added in a 1ul dispense, for a final volume of 4ul, and plates were incubated, protected from the light, for 10 min at room temperature. Microplates were then read on an EnVision multilabel plate reader using the 1,536 plate HTS AlphaScreen aperture (excitation time 80 ms, measurement time 240 ms).
# Potency is the fitted concentration of half-maximal effect.
# Histone-lysine N-methyltransferase EHMT2 (Homo sapiens), sequence (Q96KQ7 913-1193 limits assumed): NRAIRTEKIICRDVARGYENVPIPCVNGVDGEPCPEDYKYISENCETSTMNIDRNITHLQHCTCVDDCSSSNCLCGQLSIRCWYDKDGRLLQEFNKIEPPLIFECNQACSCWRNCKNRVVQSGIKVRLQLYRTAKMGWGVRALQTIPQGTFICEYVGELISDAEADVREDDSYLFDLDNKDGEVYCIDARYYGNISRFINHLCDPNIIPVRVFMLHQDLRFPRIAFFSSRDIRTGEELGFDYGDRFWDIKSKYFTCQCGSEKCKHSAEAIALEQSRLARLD
Compound,"activity, negative = inhibition",Potency
COc1ccc(N(Cc2ccc(N(C)C)cc2)C(=O)c2ccc(S(C)(=O)=O)cc2)cc1,–,12.6 µM (active)
CCCOC(=O)C1=C(C)NC2=C(C(=O)C(C(=O)OC)C(C)C2)C1c1ccc(N(C)C)cc1 (configuration not stated),–,44.7 µM (active)
COc1cccc(NC(=O)COc2cc(C)cc3oc(=O)cc(C)c23)c1,–,inactive
Cc1ccc(CNC(=O)Cn2c(=O)ccc3cc(S(=O)(=O)N4CCCC4)ccc32)cc1,–,inactive
COc1ccc(C(=O)Nc2cc(C)ccc2NC(=O)COc2ccccc2)cc1,–,inactive
O=C(CSc1oc(-c2ccco2)nc1S(=O)(=O)c1ccc(Cl)cc1)c1ccccc1,–,inactive
Cc1ccc(Cl)cc1NC(=O)CN1CCN(S(=O)(=O)N2CCOCC2)CC1,–,inactive
COc1ccccc1-c1cc(C(=O)N2CCCCC2)no1,–,inactive
COc1ccc(N2CC(NS(=O)(=O)c3ccc4ccccc4c3)CC2=O)cc1 (configuration not stated),-44.8% [at 102 µM],–
COc1cc(-c2nnn(CC(=O)NCc3ccccc3)n2)cc(OC)c1OC,–,inactive
COc1ccc(S(=O)(=O)N2CCOCC2)cc1NC(=O)c1ccc(OCC(C)C)c(OC)c1,22.9% [at 2.33 µM],–
Cc1ccc(S(=O)(=O)NCC(=O)Nc2ccc3c(c2)OCCO3)cc1,–,inactive
Oc1ccc2ccccc2c1C=Nc1ccccc1,–,2.51 µM (active)
COc1cc(SC)ccc1C(=O)N(Cc1ccccc1)c1ccccc1,55.7% [at 102 µM],–
O=C(O)c1ccc(CSc2nc3cccnc3n2Cc2cccc(F)c2)cc1,–,inactive
CCOC(=O)C1CCCN(S(=O)(=O)c2ccc3c(c2)C(C)(C)C(=O)N3C)C1 (configuration not stated),–,inactive
Cc1ccc2[nH]c(=O)c(-c3nc4c(C)cccn4c3NCc3ccco3)cc2c1,–,inactive
COc1ccccc1CNC(=O)NCc1noc2ccc(C)cc12,–,inactive
O=C(c1ccc(Cl)s1)N(Cc1nnc(-c2ccccc2Cl)o1)C1CC1,9.15% [at 12.7 µM],–
COc1ccc(C(=O)NCC2CCCCC2)cc1S(=O)(=O)N1CCCC1,-36.7% [at 12.7 µM],–
CCOC(=O)c1[nH]c2ccc(OC)cc2c1NC(=O)CCN1CCN(Cc2ccccc2)CC1,-13.9% [at 2.33 µM],–
O=C(Nc1ccccc1N1CCCCC1)c1ccc2nccnc2c1,–,inactive
O=C(Nc1ccc2nc(SCC(=O)N3CCCc4ccccc43)sc2c1)c1ccc(Cl)cc1,–,inactive
CCOC(=O)C1CCN(C(=O)c2cccc(S(=O)(=O)N(CC)c3ccccc3)c2)CC1,-14.3% [at 12.7 µM],–
CC(=O)NC(=S)Nc1ccc(NC(=O)c2cccnc2)cc1,–,inactive
O=C(CN1C(=O)c2cccc3cccc1c23)Nc1ccccc1,–,inactive
COc1ccc(C2C(C(C)=O)=C(O)C(=O)N2Cc2cccnc2)cc1 (configuration not stated),–,20 µM (active)
